These results are taken from PubChem BioAssay AID504384 (National Center for Advancing Translational Sciences (NCATS), 2011).

Activity calls are given as the source filed them.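 The calls were made as follows: active = compound that blocked FSH-driven cAMP in FSH receptor cells, giving a fitted IC50; inactive = the rest.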

The target in this test is Follicle-stimulating hormone receptor (Homo sapiens) (UniProt P23945). Put plainly: Counterscreen for antagonists of the thyroid stimulating hormone receptor: ELISA activity in a Follicle Stimulating Hormone receptor cell line. Conditions: HEK293-FSHR, FSH-induced cAMP ELISA chemiluminescence. The text has this: TSH is an alpha/beta heterodimeric glycoprotein hormone secreted from the anterior pituitary gland which belongs to the glycoprotein hormone family. The actions of TSH are mediated by a seven-transmembrane receptor, which upon TSH binding couples preferentially to the G-alpha (s) protein (Gs), resulting in activation of adenylate cyclase and increase in cyclic adenosine 3', 5' monophosphate (cAMP). The TSH receptor (THSR) is mainly expressed in thyroid follicular cells and regulates their growth and function. This cell based assay was conducted on a TSHR transfected HEK 293 cell line, measuring cAMP stimulation using antibody-based Homogeneous Time Resolved Fluorescence (HTRF). Our goal is to identify small molecules that will inhibit (antagonize) the thyroid-stimulating hormone receptor (TSHR), a member of the 7 transmembrane-spanning receptor (7TMR) family of cell surface receptors. TSHR-mediated hyperthyroidism is important in thyroid pathology. The development of small molecule antagonists of TSHR may lead to therapeutic approaches for TSHR-mediated hyperthyroidism caused by constitutively activating mutations or stimulating auto-antibodies associated with Graves' disease. Graves' disease is the leading cause of hyperthyroidism and is caused by autoantibodies that stimulate TSHR (TsAbs) causing thyroid growth and unregulated overproduction of thyroid hormones and existing treatments have liabilities (agranulocytosis). In addition, TSHRs are known to be expressed in multiple extrathyroidal tissues including bone, brain, kidney, testis, fat and cells of the immune system but the role of the TSHR in these tissues is not clear. Therefore, TSHR antagonists/inverse agonists could be used as probes of extrathyroidal TSHR function. Finally, TSHR inverse agonists, which are a subclass of antagonists that inhibit agonist-independent (or basal or constitutive) TSHR signaling, could be used to inhibit TSH-independent signaling in patients with recurrent or metastatic thyroid cancer who are receiving thyroid hormone to suppress TSH. In order to confirm specificity of the compounds to the TSHR, a confirmatory assay was conducted on a similar family member, the Follicle Stimulating Hormone (FSH) receptor, transfected into a HEK 293 cell line, using an orthogonal detection technology to measure cAMP stimulation: an ELISA based cAMP competition assay using cAMP-Screen Direct System (Applied Biosystems, Foster City, CA).
Follicle-stimulating hormone receptor (Homo sapiens), sequence (P23945 whole entry, looked up): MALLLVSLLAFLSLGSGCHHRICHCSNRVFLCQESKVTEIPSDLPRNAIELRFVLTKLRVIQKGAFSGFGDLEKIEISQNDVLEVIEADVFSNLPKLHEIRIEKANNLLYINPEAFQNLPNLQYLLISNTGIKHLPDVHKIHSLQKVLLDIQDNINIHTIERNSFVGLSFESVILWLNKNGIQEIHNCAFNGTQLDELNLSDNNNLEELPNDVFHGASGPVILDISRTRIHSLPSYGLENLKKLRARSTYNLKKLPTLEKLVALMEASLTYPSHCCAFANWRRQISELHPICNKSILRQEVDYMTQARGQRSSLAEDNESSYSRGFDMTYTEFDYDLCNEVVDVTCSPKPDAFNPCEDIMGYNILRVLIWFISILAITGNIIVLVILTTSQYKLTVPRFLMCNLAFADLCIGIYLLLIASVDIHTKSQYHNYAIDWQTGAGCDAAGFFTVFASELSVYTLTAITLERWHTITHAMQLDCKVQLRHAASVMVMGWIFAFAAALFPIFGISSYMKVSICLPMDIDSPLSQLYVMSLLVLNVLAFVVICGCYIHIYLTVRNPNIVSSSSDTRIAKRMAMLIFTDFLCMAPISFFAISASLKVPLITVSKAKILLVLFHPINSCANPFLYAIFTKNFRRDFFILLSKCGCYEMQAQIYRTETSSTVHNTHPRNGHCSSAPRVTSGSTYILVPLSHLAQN
Transiently transfected HEK-EM 293 cells or cells stably expressing FSHR were seeded into 96-well plates at a density of 7 x10^4 cells per well in DMEM containing 10% FBS. Cells were cultured for 24 h before incubation for 20 min in HBSS/10 mM HEPES (pH 7.4). To determine the effect of the compound on FSH induced FSHR activity, cells were incubated for 20 min with the compound in HBSS/HEPES without IBMX and subsequently for 40 min with bovine FSH (Sigma) and the compound in HBSS/HEPES supplemented with 1 mM IBMX at 37 C. The levels of cAMP in cells incubated in HBSS/HEPES without IBMX were subtracted in all experiments. After aspiration of the incubation medium, cells were lysed using lysis buffer of the cAMP-Screen Direct system (Applied Biosystems, Foster City, CA). The cAMP content of the cell lysate was determined using the method described in the manufacturer's protocol. The chemiluminescence signal was measured in a VICTOR3 V 1420 multilabel counter (PerkinElmer, Norwalk, CT). The potencies (EC50 and IC50) of the ligands were obtained from dose-response curves by data analysis with GraphPad Prism 4 for Windows.
Consider `CCc1cccc(CC)c1OCc1cc(C2Nc3ccccc3C(=O)N2Cc2ccco2)ccc1OC` (stereo unspecified), for which the result was inactive.

Consider `COc1ccc(C2Nc3ccccc3C(=O)N2Cc2ccco2)cc1COc1c(C)cccc1C` (stereo unspecified), for which the IC50 is 4.55 µM (active).

In the case of `Cc1cccc(C)c1OCc1cccc(C2Nc3ccccc3C(=O)N2Cc2ccco2)c1` (stereo unspecified), the IC50 was 8.2 µM (active).

In the case of `COc1ccc(C2Nc3ccccc3C(=O)N2Cc2cccnc2)cc1COc1c(C)cccc1C` (stereo unspecified), the half-maximal inhibitory concentration (IC50) is 32.7 µM (active).

With `COc1ccc(C2Nc3ccccc3C(=O)N2Cc2ccco2)cc1COc1c(C)cc(NC(C)=O)cc1C` (stereo unspecified), the call was inactive.

For the compound `COc1ccc(C2Nc3ccccc3C(=O)N2Cc2ccco2)cc1CSc1c(C)cccc1C` (stereo unspecified), the IC50 is 14.6 µM (active).
